Measurements: PubChem BioAssay (NCATS)
Results filed as inconclusive are left out. Active and inactive are the calls of the source. Unless noted, calls come from the whole dose curve; as a rule, active = well fitted curve in the direction sought with a large enough effect; inconclusive = small, poorly fitted or top-dose-only effect, or another doubt; inactive = no such curve, though single readings can be large; an effect the other way counts as inactive or inconclusive.

Assays:
[1] = qHTS profiling of the MIPE4 collection as inhibitors of Plasmodium falciparum (3D7) proliferation (AID 743344; call rule not given here;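 note: scaled between DMSO vehicle wells and 0.29 µM artemisinin as full inhibition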); settings: P. falciparum 3D7 in erythrocytes, SYBR Green DNA fluorescence, 72 h; at 28.5 µM unless noted
Procedure, shortened: (§1)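 Erythrocytes infected with P. falciparum (0.3% parasitemia, 2.5% hematocrit) incubated with compounds 72 h at 37 C, 5% CO2. Lysis with saponin/Triton buffer containing SYBR Green I, overnight at room temperature in the dark; DNA fluorescence (485/535 nm) normalised to 0.29 uM artemisinin and DMSO.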

[2] = qHTS profiling of the MIPE4 collection as inhibitors of Plasmodium falciparum (DD2) proliferation (AID 743345; call rule not given here); settings: P. falciparum Dd2 in erythrocytes, SYBR Green DNA, 72 h; at 28.5 µM unless noted
Procedure, shortened: as §1

[3] = qHTS profiling of the MIPE4 collection as inhibitors of Plasmodium falciparum (DD2) proliferation (Rep 2) (AID 743346; call rule not given here); settings: P. falciparum Dd2 in erythrocytes, SYBR Green DNA, 72 h; at 28.5 µM unless noted
Procedure, shortened: as §1

[4] = qHTS profiling of the MIPE4 collection as inhibitors of Plasmodium falciparum (HB3) proliferation (AID 743347; call rule not given here;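 note: plate controls were DMSO vehicle wells for no effect and artemisinin wells for full effect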); settings: P. falciparum HB3 in erythrocytes, SYBR Green DNA, 72 h; at 28.5 µM unless noted
Procedure, shortened: as §1

[5] = High-throughput drug toxicity screening in the BPDCN cell line Gen2.2 (AID 1224824; call rule not given here;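 note: cells exposed to compounds for 48 h before reading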); settings: Gen2.2 BPDCN cells; at 45.8 µM (top of the series) unless noted
Procedure, shortened: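 Gen2.2, 500 cells/well, phenol red-free RPMI/10% FBS/Pen-Strep; 48 h cpd, 37 °C/5% CO2; CTG lum, 15 min RT. Norm: DMSO = 100%, bortezomib 9.2 uM final = 0%.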

[6] = High-throughput drug toxicity screening in the BPDCN cell line Cal-1 (AID 1224825; call rule not given here); settings: Cal-1 BPDCN cell viability, qHTS; at 45.8 µM (top of the series) unless noted
Procedure, shortened: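 Exponentially growing Cal-1 cells, 500 per well in phenol red-free RPMI with 10% FBS, were exposed to compounds for 48 h at 37 °C, 5% CO2. Viability was read by CellTiter-Glo luminescence and normalised to DMSO (100%) and 9.2 uM bortezomib (0%).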

[7] = qHTS assay for measurement of the activity of small molecule inhibitors on Zika virus induced Caspase-3 activity in human iPSC derived neural progenitor cells (hNPCs) (AID 1224857); note: % of control where 0% means no effect; nearly all actives have a fitted effect of over 65% in size
Procedure, shortened: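 After overnight (16–20 h) culture at 350 cells/well, hNPCs get compound, then ZIKV 2 FFU/cell one hour later. Six hours on, Caspase-Glo 3/7 is added and luminescence measured.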

[8] = qHTS assay for measurement of the activity of small molecule inhibitors on Zika virus induced Caspase-3 activity in human astrocytoma cells (AID 1224859);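 note: plate controls were ZIKV-infected untreated cells for no effect and uninfected cells for full effect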
Procedure, shortened: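 Inhibition of Zika-induced caspase-3/7 activity: SNB-19 cells, 1 h compound pretreatment, ZIKV 2 FFU/cell for 6 h at 37 C, Caspase-Glo luminescence read-out.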

[9] = qHTS Screen of the MIPE 4.0 Collection Against Ewings Sarcoma (TC71) (AID 1259253); note: nearly all actives have a fitted effect of over 40% in size; note: potency is the fitted concentration of half-maximal effect
Procedure, shortened: (§2)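 Measured: ATP luminescence (CellTiter-Glo) 10 min after reagent addition, following 48 h drug treatment. Relative luciferase units converted to percent activity, with no-cell wells as full and DMSO wells as zero inhibition.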

[10] = Identifying Small Molecule Inhibitors of Pancreatic Cancer Stem Cells (A278, Adherent) (AID 1259361); note: nearly all actives have a fitted effect of over 35% in size
Procedure, shortened: (§3)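 After a 4 h attachment period, compounds were pinned into wells and cultures held 48 h under standard incubator conditions. Viability was then measured as CellTiter-Glo luminescence following 10 min at room temperature.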

[11] = P-glycoprotein substrates identified in KB-8-5-11 adenocarcinoma cell line, qHTS therapeutic library screen (AID 1346987); note: nearly all actives have a fitted effect of over 65% in size
Procedure, shortened: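 Steps: plate 500 KB-8-5-11 cells/well in DMEM + 10% FCS (colchicine removed); pin compounds in dose-response; incubate 72 h, 37 degree C, 5% CO2; add CellTiter-Glo, 5 min; read luminescence.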

[12] = qHTS Screen of the MIPE 4.0 Collection Against Ewings Sarcoma (EW8) (AID 1259255);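 note: 100% = DMSO-treated cells and 0% = medium-only wells without cells; nearly all actives have a fitted effect of over 35% in size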
Procedure, shortened: as §2

[13] = qHTS Screen of the MIPE 4.0 Collection Against Ewings Sarcoma (TC32) (AID 1259256); note: nearly all actives have a fitted effect of over 45% in size; note: potency is the fitted concentration of half-maximal effect
Procedure, shortened: as §2

[14] = P-glycoprotein substrates identified in KB-3-1 adenocarcinoma cell line, qHTS therapeutic library screen (AID 1346986); note: nearly all actives have a fitted effect of over 60% in size
Procedure, shortened: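 Resistance attributable to P-gp was assessed by comparing AC50 in KB-8-5-11 with parental KB-3-1 and by tariquidar reversal. Cells were exposed 72 h and viability read by CellTiter-Glo.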

[15] = Identifying Small Molecule Inhibitors of Pancreatic Cancer Stem Cells (Panc1, Adherent) (AID 1259362); settings: Potency: viability;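 note: compound exposure lasted 48 h before the viability read; plate controls were DMSO-treated cells for no effect and cell-free media wells for full effect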
Procedure, shortened: as §3

[16] = Identifying Small Molecule Inhibitors of Pancreatic Cancer Stem Cells (SN12C, Adherent) (AID 1259358);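 note: cell survival measured after 48 h of compound exposure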
Procedure, shortened: as §3

SMILES: CN(C)Cc1ccc(-c2nc3cccc4c3n2CCNC4=O)cc1
- parasite growth, % of DMSO control [1]: 64%
- parasite growth remaining, % of DMSO control (lower = more inhibition) [2]: 100%
- parasite growth, % of control (lower = inhibition) [3]: 73.5%
- growth, % of control [4]: 97%
- cell viability, % of control (lower = more cytotoxic) [5]: 15.8%
- viability (% of control) [6]: 4.01%
- Potency [7]: inactive
- Potency [8]: inactive
- Potency [9]: 18.7 µM (active)
- IC50 (viability decrease) [10]: 23.5 µM (active)
- Potency [11]: inactive

SMILES: O=c1ccn([C@@H]2O[C@H](CO)[C@H](O)[C@H]2O)c(=O)[nH]1
- parasite growth, % of DMSO control [1]: 92.2%
- parasite growth remaining, % of DMSO control (lower = more inhibition) [2]: 90.5%
- parasite growth, % of control (lower = inhibition) [3]: 99.5%
- growth, % of control [4]: 107%
- cell viability, % of control (lower = more cytotoxic) [5]: 90%
- viability (% of control) [6]: 112%
- Potency [7]: inactive
- Potency [8]: inactive
- Potency [12]: inactive
- Potency [13]: inactive
- Potency [14]: inactive
- Potency [11]: inactive

SMILES: CC1CCC(C(=O)N(c2cc(C#CC(C)(C)C)sc2C(=O)O)C2CCC(O)CC2)CC1 (centres undefined)
- parasite growth, % of DMSO control [1]: 4.72%
- parasite growth remaining, % of DMSO control (lower = more inhibition) [2]: 54.5%
- parasite growth, % of control (lower = inhibition) [3]: 9.42%
- growth, % of control [4]: 3.91%
- cell viability, % of control (lower = more cytotoxic) [5]: 50.9%
- viability (% of control) [6]: 92%
- Potency [7]: inactive
- Potency [8]: inactive
- Potency [9]: 26.4 µM (active)
- Potency [13]: inactive
- Potency [11]: inactive

SMILES: COC1CCC(N(C(=O)C2CCC(C)CC2)c2cc(C3=CCCCC3)sc2C(=O)O)CC1 (centres undefined)
- growth, % of control [4]: 22.9%
- cell viability, % of control (lower = more cytotoxic) [5]: 66.7%
- viability (% of control) [6]: 89.2%
- Potency [7]: inactive
- Potency [8]: inactive
- Potency [9]: 20.9 µM (active)
- Potency [13]: inactive
- Potency [11]: inactive

SMILES: O=C(Nc1cc(Cl)cc2c1[nH]c1cnccc12)c1cccnc1
- parasite growth, % of DMSO control [1]: 5.73%
- parasite growth remaining, % of DMSO control (lower = more inhibition) [2]: 15.5%
- parasite growth, % of control (lower = inhibition) [3]: 10.7%
- growth, % of control [4]: 3.51%
- cell viability, % of control (lower = more cytotoxic) [5]: 67.6%
- viability (% of control) [6]: 97.7%
- Potency [7]: inactive
- Potency [8]: inactive
- Potency [9]: 23.5 µM (active)
- Potency [13]: 26.4 µM (active)
- Potency [15]: inactive
- Potency [14]: inactive
- Potency [11]: inactive

SMILES: Nc1ncnc2c1nc(Cl)n2[C@@H]1O[C@H](CO)[C@@H](O)[C@@H]1O
- parasite growth, % of DMSO control [1]: 187%
- parasite growth remaining, % of DMSO control (lower = more inhibition) [2]: 109%
- parasite growth, % of control (lower = inhibition) [3]: 43.2%
- growth, % of control [4]: 125%
- cell viability, % of control (lower = more cytotoxic) [5]: 6.19%
- viability (% of control) [6]: 9.15%
- Potency [7]: inactive
- Potency [8]: inactive
- Potency [9]: 26.4 µM (active)
- Potency [13]: 20.9 µM (active)

SMILES: Cc1cc(OCCCc2c(C(=O)O)n(Cc3cccnc3)c3c(-c4c(COc5ccc(N6CCN([S+](C)(=O)[O-])CC6)cc5)nn(C)c4C)cccc23)cc(C)c1Cl
- parasite growth, % of DMSO control [1]: 6.87%
- parasite growth remaining, % of DMSO control (lower = more inhibition) [2]: 8.65%
- parasite growth, % of control (lower = inhibition) [3]: 16%
- growth, % of control [4]: 5.16%
- cell viability, % of control (lower = more cytotoxic) [5]: 62.9%
- viability (% of control) [6]: 96.7%
- Potency [7]: inactive
- Potency [8]: inactive
- Potency [9]: 20.9 µM (active)
- Potency [13]: 23.5 µM (active)
- Potency [11]: inactive

SMILES: CC(C)(C)C(=O)Oc1ccc2c(c1)nc(NC(=O)c1cccc([N+](=O)[O-])c1)n2CCCO
- parasite growth, % of DMSO control [1]: 21.2%
- parasite growth remaining, % of DMSO control (lower = more inhibition) [2]: 46.4%
- parasite growth, % of control (lower = inhibition) [3]: 22.2%
- growth, % of control [4]: 10.6%
- cell viability, % of control (lower = more cytotoxic) [5]: 190%
- viability (% of control) [6]: 102%
- Potency [7]: inactive
- Potency [8]: inactive
- Potency [9]: inactive
- Potency [13]: inactive
- Potency [16]: inactive
- IC50 (viability decrease) [10]: 18.7 µM (active)
- Potency [15]: inactive
